Laboratory results: PubChem BioAssay (EPA / NIEHS)
The source made the active and inactive calls. The calls were made as follows: active = hit-call score of the fitted dose curve at least 0.9, where 1 is the maximum; inactive = score below 0.9.

Key:
[1] = ATG_GLI_CIS: Attagene CIS-FACTORIAL HepG2 Assay for human Zinc Finger Protein GLI1 (AID 2282945); conditions: HepG2, Attagene cis-factorial reporter mRNA, GLI element; actives raise or lower the signal
Procedure, shortened: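 HepG2 cells transiently transfected with cis-promoter multiplexed reporter units report endogenous transcription factor activity. After 24 h chemical exposure, reporter mRNA was quantified by RT-PCR, 6-FAM labelling, HpaI digestion and capillary electrophoresis, with bidirectional fitting against DMSO.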

[2] = target: Bile acid receptor (Homo sapiens) (UniProt Q96RI1); assay: ATG_IR1_CIS: Attagene CIS-FACTORIAL HepG2 Assay for human Nuclear Receptor Subfamily 1 Group H Member 4 (NR1H4), IR1 submotif (AID 2282946); conditions: IR1 reporter transcription, actives raise or lower the signal
Procedure, shortened: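 Transient MRTU transfection, HepG2; 24 h dosing; RNA → RT-PCR → 6-FAM primer extension → HpaI digest → capillary electrophoresis fluorescence. Gain/loss of signal fitted relative to DMSO.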

[3] = ATG_GRE_CIS: Attagene CIS-FACTORIAL HepG2 Assay for human Glucocorticoid Response Elements (GRE) (AID 2282947); conditions: HepG2 GRE cis-reporter, Attagene multiplex mRNA; actives raise or lower the signal
Procedure, shortened: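 HepG2 cells transiently transfected with multiple cis-promoter reporter units measure endogenous TF activity; 24 h compound exposure. Reporter mRNA quantified by RT-PCR, FAM labelling, HpaI digestion and capillary electrophoresis; bidirectional fit vs DMSO baseline.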

[4] = ATG_ISRE_CIS: Attagene CIS-FACTORIAL HepG2 Assay for human Interferon Regulatory Factor 1 (IRF1) binding to an Interferon-Stimulated Response Element (ISRE) (AID 2282948); conditions: HepG2 ISRE cis-reporter (Attagene), mRNA transcription readout; actives raise or lower the signal
Procedure, shortened: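 Cell-based cis-reporter assay; HepG2; 24 h exposure; reporter mRNA by RT-PCR plus capillary electrophoresis fluorescence; activity in either direction scored relative to DMSO.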

[5] = ATG_M_32_CIS: Attagene CIS-FACTORIAL HepG2 Assay for M32 Transcription Factor (Internal Marker) (AID 2282949); conditions: HepG2 Attagene cis-factorial M32 reporter, mRNA; actives raise or lower the signal;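 also: background control marker of the multiplexed CIS panel rather than a real target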
Procedure, shortened: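 Following 24 h chemical exposure of HepG2 cells transiently expressing cis-promoter reporter constructs, reporter transcript levels were determined by RT-PCR with fluorescent labelling and capillary electrophoresis, then fitted bidirectionally against DMSO.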

[6] = ATG_M_06_CIS: Attagene CIS-FACTORIAL HepG2 Assay for M06 Transcription Factor (Internal Marker) (AID 2282950); conditions: HepG2 Attagene CIS-FACTORIAL M06 internal marker reporter; actives raise or lower the signal
Procedure, shortened: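 Steps: transfect HepG2 with multiplexed cis-element reporter constructs; dose chemical 24 h; extract RNA with DNase treatment; reverse-transcribe, PCR-amplify, 6-FAM label, HpaI digest; separate fragments by capillary electrophoresis. Activity fitted both directions versus DMSO.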

[7] = target: Hypoxia-inducible factor 1-alpha (Homo sapiens) (UniProt Q16665); assay: ATG_HIF1a_CIS: Attagene CIS-FACTORIAL HepG2 Assay for human Hypoxia Inducible Factor 1 (HIF1A) (AID 2282951); conditions: HepG2 Attagene cis-factorial HIF1a reporter transcription; actives raise or lower the signal
Procedure, shortened: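 Cis-element reporter constructs were transiently transfected into HepG2 cells, which were treated for 24 h; reporter RNA was reverse-transcribed, amplified, labelled and resolved by capillary electrophoresis.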

[8] = target: Hepatocyte nuclear factor 6 (Homo sapiens) (UniProt Q9UBC0); assay: ATG_HNF6_CIS: Attagene CIS-FACTORIAL HepG2 Assay for human Hepatocyte Nuclear Factor 6 (HNF6) (AID 2282952); conditions: HepG2 Attagene cis-factorial HNF6 reporter transcription; actives raise or lower the signal
Procedure, shortened: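 HepG2 cells transiently transfected with cis-element-driven multiple reporter transcription units, dosed 24 h; reporter mRNA quantified by RT-PCR, FAM primer extension, HpaI digestion and capillary electrophoresis; bidirectional fit versus DMSO baseline.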

[9] = target: Heat shock factor protein 1 (Homo sapiens) (UniProt Q00613); assay: ATG_HSE_CIS: Attagene CIS-FACTORIAL HepG2 Assay for human Heat Shock Transcription Factor 1 (HSE) (AID 2282953); conditions: HepG2 HSE cis-reporter, Attagene RNA transcription; actives raise or lower the signal
Procedure, shortened: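 Cells were transfected with cis-element-driven reporter constructs, dosed for 24 h, then total RNA was reverse-transcribed and reporter cDNA amplified, FAM-labelled and digested with HpaI. Fragments were resolved by capillary electrophoresis; gain or loss was fitted against DMSO.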

[10] = ATG_MRE_CIS: Attagene CIS-FACTORIAL HepG2 Assay for human Metal Responsive Element (MRE) (AID 2282954); conditions: HepG2 MRE cis-reporter transcription, Attagene multiplex; actives raise or lower the signal
Procedure, shortened: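 HepG2 cells transiently transfected with multiple cis-element reporter units measure endogenous MTF1-driven transcription. After 24 h compound exposure, reporter mRNA is quantified by RT-PCR with 6-FAM labelling, HpaI digestion and capillary electrophoresis; bidirectional fits versus DMSO.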

[11] = ATG_PBREM_CIS: Attagene CIS-FACTORIAL HepG2 Assay for human Phenobarbital-responsive Enhancer Module (PBREM) (AID 2282955); conditions: HepG2 PBREM cis-reporter, Attagene multiplexed transcription; actives raise or lower the signal
Procedure, shortened: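 Multiplexed cis-reporter readout in human hepatoma HepG2 cells; PBREM-regulated transcript quantified after 24 h exposure by fluorescent RT-PCR fragment analysis. Signal changes up or down fitted relative to DMSO.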

[12] = target: Paired box protein Pax-6 (Homo sapiens) (UniProt P26367); assay: ATG_Pax6_CIS: Attagene CIS-FACTORIAL HepG2 Assay for human Paired Box 6 (PAX6) (AID 2282956); conditions: HepG2 CIS-FACTORIAL PAX6 reporter transcription, RNA readout; actives raise or lower the signal
Procedure, shortened: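 Multiplexed cis-reporter HepG2 system; 24 h treatment; reporter mRNA read by RT-PCR/CE fluorescence; bidirectional fit vs DMSO.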

[13] = ATG_PXRE_CIS: Attagene CIS-FACTORIAL HepG2 Assay for human Pregnane X Receptor Element (PXRE) (AID 2282957); conditions: HepG2 Attagene CIS-FACTORIAL PXRE reporter, mRNA; actives raise or lower the signal
Procedure, shortened: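 HepG2 cells transiently transfected with cis-regulated multiple reporter transcription units; endogenous factor activity measured as reporter mRNA 24 h after dosing. RT-PCR, fluorescent primer extension, HpaI digestion, capillary electrophoresis; bidirectional fit versus DMSO baseline.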

[14] = ATG_PPRE_CIS: Attagene CIS-FACTORIAL HepG2 Assay for human Peroxisome Proliferator-activated Response Element (PPRE) (AID 2282958); conditions: HepG2 PPRE cis-element reporter, Attagene transcription factor profiling; actives raise or lower the signal
Procedure, shortened: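 DMSO served as negative control and baseline for bidirectional curve fitting. Signal came from PPRE-regulated reporter mRNA in HepG2 cells, measured 24 h post-dosing by RT-PCR, 6-FAM primer extension and capillary electrophoresis.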

[15] = ATG_RORE_CIS: Attagene CIS-FACTORIAL HepG2 Assay for human RAR-related Orphan Receptor Element (RORE) (AID 2282959); conditions: HepG2 Attagene cis-factorial RORE reporter, mRNA; actives raise or lower the signal
Procedure, shortened: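 Transfect HepG2 with MRTUs; treat 24 h; extract RNA; RT with oligo(dT); PCR with reporter-specific primers; 6-FAM primer extension; HpaI digest 2 h at 37 C; capillary electrophoresis. Fit vs DMSO, bidirectional.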

[16] = ATG_Sox_CIS: Attagene CIS-FACTORIAL HepG2 Assay for human SRY-box transcription factor (SOX) (AID 2282960); conditions: HepG2 Attagene cis-factorial SOX reporter, mRNA; actives raise or lower the signal
Procedure, shortened: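 Fluorescence-labelled cDNA fragments from reporter transcripts, sized by CE, give the signal. Cells: HepG2, transiently transfected with cis-regulated reporter units. Exposure 24 h; DMSO negative control; bidirectional curve fitting.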

[17] = target: Transcription factor Sp1 (Homo sapiens) (UniProt P08047); assay: ATG_Sp1_CIS: Attagene CIS-FACTORIAL HepG2 Assay for human Specificity Protein 1 (Sp1) (AID 2282961); conditions: HepG2 Sp1 cis-reporter transcription, actives raise or lower the signal
Procedure, shortened: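 Chemicals are dosed onto HepG2 cells transfected with multiple cis-promoter reporter constructs, and after 24 h reporter RNA is reverse-transcribed, PCR-amplified and resolved by capillary electrophoresis for fluorescence quantitation; activity is scored up or down against DMSO.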

[18] = ATG_SREBP_CIS: Attagene CIS-FACTORIAL HepG2 Assay for human Sterol Regulatory Element Binding (SREBP) (AID 2282962); conditions: HepG2 Attagene cis-factorial SREBP reporter, mRNA; actives raise or lower the signal
Procedure, shortened: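 mRNA induction of transfected cis-promoter reporters in HepG2 cells, 24 h post-dose. Detection: RT-PCR with 6-FAM-labelled products, HpaI digest, capillary electrophoresis. DMSO served as negative control and baseline.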

[19] = target: Signal transducer and activator of transcription 3 (Homo sapiens) (UniProt P40763); assay: ATG_STAT3_CIS: Attagene CIS-FACTORIAL HepG2 Assay for human Signal Transducer and Activator of Transcription 3 (STAT3) (AID 2282963); conditions: HepG2, Attagene cis-factorial STAT3 reporter transcription; actives raise or lower the signal
Procedure, shortened: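 HepG2 cells transiently transfected with cis-element-driven multiple reporter transcription units; after 24 h chemical exposure, reporter mRNA measured by RT-PCR, 6-FAM primer-extension labelling, HpaI digestion and capillary electrophoresis. Bidirectional fitting versus DMSO baseline.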

[20] = ATG_TA_CIS: Attagene CIS-FACTORIAL HepG2 Assay for human TA Basal Promoter (AID 2282964); conditions: HepG2 Attagene CIS-factorial TA basal promoter reporter; actives raise or lower the signal
Procedure, shortened: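 Steps: transfect HepG2 with MRTUs; dose 24 h; isolate RNA, DNase-treat, reverse-transcribe; PCR and FAM-label reporter cDNA; digest with HpaI 2h at 37 C; run capillary electrophoresis. Activity fitted both directions against DMSO.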

Measured: outcome

Chain of Hepatocyte nuclear factor 6 (Homo sapiens) (Q9UBC0 whole entry, looked up): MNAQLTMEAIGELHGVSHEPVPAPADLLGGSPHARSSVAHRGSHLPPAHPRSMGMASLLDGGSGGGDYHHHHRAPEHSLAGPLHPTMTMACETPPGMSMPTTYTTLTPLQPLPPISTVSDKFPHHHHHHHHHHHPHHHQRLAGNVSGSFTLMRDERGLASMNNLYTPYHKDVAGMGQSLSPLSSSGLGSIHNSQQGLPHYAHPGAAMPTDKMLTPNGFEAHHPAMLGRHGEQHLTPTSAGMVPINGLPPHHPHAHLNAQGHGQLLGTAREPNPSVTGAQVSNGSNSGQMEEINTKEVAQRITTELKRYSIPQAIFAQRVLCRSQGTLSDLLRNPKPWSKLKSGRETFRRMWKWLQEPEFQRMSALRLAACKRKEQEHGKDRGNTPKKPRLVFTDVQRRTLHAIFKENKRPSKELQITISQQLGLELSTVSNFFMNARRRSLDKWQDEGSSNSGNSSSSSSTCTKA
Chain of Hypoxia-inducible factor 1-alpha (Homo sapiens) (Q16665 whole entry, looked up): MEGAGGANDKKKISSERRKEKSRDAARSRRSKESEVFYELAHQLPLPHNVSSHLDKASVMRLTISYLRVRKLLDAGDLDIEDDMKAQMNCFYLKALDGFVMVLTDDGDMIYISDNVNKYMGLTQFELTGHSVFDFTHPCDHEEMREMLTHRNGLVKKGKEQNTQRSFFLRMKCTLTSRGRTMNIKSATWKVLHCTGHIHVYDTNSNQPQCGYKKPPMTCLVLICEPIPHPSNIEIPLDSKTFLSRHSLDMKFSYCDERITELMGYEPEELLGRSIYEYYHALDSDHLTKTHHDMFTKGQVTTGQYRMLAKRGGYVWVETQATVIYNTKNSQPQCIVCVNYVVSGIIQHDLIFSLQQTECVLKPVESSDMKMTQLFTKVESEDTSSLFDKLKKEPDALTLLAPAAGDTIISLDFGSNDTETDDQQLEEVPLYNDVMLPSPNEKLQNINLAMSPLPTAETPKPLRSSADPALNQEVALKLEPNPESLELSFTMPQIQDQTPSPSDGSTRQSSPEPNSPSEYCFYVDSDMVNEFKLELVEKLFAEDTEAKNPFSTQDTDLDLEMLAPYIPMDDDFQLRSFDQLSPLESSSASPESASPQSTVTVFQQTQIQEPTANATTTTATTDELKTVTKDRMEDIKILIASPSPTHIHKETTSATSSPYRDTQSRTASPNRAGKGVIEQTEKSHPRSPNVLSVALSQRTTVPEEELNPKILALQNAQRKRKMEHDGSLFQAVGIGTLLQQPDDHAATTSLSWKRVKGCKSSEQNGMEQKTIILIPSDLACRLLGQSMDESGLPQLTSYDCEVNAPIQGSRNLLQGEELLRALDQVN
Chain of Signal transducer and activator of transcription 3 (Homo sapiens) (P40763 whole entry, looked up): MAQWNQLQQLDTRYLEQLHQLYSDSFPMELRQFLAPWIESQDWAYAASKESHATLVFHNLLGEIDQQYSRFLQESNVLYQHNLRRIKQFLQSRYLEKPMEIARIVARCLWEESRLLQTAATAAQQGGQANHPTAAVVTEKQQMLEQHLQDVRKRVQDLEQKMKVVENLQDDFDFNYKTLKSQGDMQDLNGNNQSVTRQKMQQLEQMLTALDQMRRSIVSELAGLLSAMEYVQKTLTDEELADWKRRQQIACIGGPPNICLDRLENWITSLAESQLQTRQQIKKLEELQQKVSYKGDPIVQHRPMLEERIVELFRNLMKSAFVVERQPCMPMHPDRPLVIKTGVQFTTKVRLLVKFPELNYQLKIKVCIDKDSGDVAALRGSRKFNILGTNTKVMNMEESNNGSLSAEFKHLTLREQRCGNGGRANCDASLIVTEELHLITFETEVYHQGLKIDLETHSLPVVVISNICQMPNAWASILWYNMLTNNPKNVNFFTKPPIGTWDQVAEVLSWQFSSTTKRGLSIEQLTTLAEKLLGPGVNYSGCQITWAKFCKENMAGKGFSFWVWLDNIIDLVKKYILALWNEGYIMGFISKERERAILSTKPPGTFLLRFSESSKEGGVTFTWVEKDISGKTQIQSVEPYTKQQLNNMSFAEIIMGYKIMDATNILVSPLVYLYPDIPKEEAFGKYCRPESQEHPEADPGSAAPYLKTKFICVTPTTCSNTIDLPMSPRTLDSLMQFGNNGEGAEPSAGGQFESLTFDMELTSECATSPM
Chain of Heat shock factor protein 1 (Homo sapiens) (Q00613 whole entry, looked up, the tested form may be a part): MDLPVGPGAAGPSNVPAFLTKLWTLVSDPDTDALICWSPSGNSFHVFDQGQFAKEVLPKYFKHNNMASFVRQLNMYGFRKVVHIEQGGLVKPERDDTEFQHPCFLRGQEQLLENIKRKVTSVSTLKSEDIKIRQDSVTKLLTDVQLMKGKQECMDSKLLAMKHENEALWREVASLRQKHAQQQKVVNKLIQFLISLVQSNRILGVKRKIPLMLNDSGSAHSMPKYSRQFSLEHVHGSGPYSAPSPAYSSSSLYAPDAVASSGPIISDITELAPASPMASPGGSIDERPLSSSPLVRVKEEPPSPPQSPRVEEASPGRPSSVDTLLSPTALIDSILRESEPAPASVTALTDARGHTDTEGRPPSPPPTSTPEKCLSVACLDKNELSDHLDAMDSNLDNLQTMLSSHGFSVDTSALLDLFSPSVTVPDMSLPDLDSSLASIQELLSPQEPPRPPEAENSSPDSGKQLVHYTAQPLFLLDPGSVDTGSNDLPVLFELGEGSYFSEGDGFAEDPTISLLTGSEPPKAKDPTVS
Chain of Bile acid receptor (Homo sapiens) (Q96RI1 whole entry, looked up): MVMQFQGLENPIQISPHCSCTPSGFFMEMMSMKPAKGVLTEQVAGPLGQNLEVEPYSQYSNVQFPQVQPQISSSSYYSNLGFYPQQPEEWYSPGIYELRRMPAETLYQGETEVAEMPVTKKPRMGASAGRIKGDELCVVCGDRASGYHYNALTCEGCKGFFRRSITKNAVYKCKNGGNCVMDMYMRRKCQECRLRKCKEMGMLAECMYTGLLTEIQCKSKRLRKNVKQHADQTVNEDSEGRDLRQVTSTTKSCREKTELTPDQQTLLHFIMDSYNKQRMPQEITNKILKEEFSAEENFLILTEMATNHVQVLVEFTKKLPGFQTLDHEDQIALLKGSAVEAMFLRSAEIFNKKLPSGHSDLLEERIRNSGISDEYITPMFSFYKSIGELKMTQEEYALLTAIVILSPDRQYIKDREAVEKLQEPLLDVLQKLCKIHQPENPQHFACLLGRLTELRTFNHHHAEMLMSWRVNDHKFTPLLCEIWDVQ
Chain of Transcription factor Sp1 (Homo sapiens) (P08047 whole entry, looked up): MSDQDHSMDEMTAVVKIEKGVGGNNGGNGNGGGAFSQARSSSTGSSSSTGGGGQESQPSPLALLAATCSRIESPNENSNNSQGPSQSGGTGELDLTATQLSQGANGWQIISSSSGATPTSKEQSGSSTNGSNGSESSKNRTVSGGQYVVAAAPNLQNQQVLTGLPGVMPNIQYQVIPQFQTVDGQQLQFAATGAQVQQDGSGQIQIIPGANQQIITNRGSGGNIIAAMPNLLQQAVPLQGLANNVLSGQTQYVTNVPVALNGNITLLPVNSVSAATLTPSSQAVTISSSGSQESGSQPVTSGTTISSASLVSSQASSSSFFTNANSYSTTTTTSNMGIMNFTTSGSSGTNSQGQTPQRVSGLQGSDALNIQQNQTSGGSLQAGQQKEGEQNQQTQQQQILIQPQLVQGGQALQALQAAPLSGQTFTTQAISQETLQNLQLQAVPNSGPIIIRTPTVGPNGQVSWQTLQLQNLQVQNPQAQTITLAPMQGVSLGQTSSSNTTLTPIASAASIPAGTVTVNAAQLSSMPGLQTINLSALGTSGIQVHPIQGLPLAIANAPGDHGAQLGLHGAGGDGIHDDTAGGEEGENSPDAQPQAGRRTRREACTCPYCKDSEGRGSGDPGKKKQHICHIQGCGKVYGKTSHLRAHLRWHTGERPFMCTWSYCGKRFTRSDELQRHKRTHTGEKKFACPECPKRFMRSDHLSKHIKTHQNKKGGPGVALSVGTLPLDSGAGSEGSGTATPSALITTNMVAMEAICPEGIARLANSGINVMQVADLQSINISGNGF
Chain of Paired box protein Pax-6 (Homo sapiens) (P26367 whole entry, looked up): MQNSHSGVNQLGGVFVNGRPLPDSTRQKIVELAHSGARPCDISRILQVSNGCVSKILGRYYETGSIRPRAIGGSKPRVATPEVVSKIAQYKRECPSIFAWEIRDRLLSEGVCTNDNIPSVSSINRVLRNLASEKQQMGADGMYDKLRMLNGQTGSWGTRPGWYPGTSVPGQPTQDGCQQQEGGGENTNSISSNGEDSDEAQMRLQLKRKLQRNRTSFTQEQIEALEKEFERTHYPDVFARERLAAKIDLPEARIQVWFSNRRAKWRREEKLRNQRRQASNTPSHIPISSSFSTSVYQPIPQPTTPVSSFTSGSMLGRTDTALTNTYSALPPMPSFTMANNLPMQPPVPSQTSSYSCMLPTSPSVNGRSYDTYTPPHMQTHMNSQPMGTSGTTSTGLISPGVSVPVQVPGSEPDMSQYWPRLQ

COC(=O)CCC(F)(F)C(F)(F)C(F)(F)C(F)(F)F
inactive: [1] | [2] | [3] | [4] | [5] | [6] | [7] | [8] | [9] | [10] | [11] | [12] | [13] | [14] | [15] | [16] | [17] | [18] | [19]

O=C(O)C(F)(F)C(F)(F)C(F)(F)F
inactive: [1] | [2] | [3] | [4] | [5] | [6] | [7] | [8] | [9] | [10] | [11] | [12] | [13] | [14] | [15] | [16] | [17] | [18] | [19] | [20]

FC(F)(F)C(F)(F)C(F)(F)C(F)(F)C(F)(F)C(F)(F)CCS
inactive: [1] | [2] | [3] | [4] | [5] | [6] | [7] | [8] | [9] | [10] | [11] | [12] | [13] | [14] | [15] | [16] | [17] | [18] | [19] | [20]
